# From PubChem BioAssay (EPA / NIEHS)
# Activity calls are given as the source filed them. How the source made its calls: active means hit-call score of the fitted dose curve at least 0.9, where 1 is the maximum; inactive means score below 0.9.
# Experiments:
# [1] = CEETOX_H295R_PROG: CeeTox H295R High-throughput Steroidogenesis Assay for Progesterone (PROG) (AID 2283442); details: actives raise or lower the signal;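 on AC50: human H295R adrenal cells primed with 10 µM forskolin before dosing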
# Summary of the method: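 Progesterone read-out: HPLC-MS/MS on MTBE extracts of conditioned medium after 48 h chemical exposure of forskolin-primed (10 uM, 48 h) H295R cells. Gain or loss of signal was fitted relative to DMSO baseline.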
# [2] = read-out: Tumor necrosis factor receptor superfamily member 6 (Homo sapiens) (UniProt P25445); assay: LTEA_HepaRG_FAS: Life Technologies and Expression Analysis (LTEA) Assay for Fas cell surface death receptor (FAS) using HepaRG (AID 2283447); details: mRNA level, 48 h; actives raise or lower the signal
# Summary of the method: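 Differentiated HepaRG cells in serum-free induction medium were exposed 48 h to 8 half-log concentrations up to 100 uM in 0.5% DMSO, in duplicate. FAS mRNA was measured by qRT-PCR normalised to ACTB, GAPDH and POLR2A; bidirectional fit versus DMSO.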
# [3] = read-out: Fatty acid synthase (Homo sapiens) (UniProt P49327); assay: LTEA_HepaRG_FASN: Life Technologies and Expression Analysis (LTEA) Assay for Fatty Acid Synthase (FASN) using HepaRG (AID 2283448); details: mRNA level, 48 h; actives raise or lower the signal;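 on AC50: differentiated human HepaRG liver cells in serum-free induction medium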
# Summary of the method: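 FASN transcript measured by TaqMan qRT-PCR, normalised to three housekeeping genes, after 48 h chemical exposure of HepaRG cells. Eight-point half-log series from 100 uM in 0.5% DMSO, duplicates; gain or loss fitted against vehicle.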
# [4] = read-out: Cyclin D2 (CCND2), CCND2 (gene 894); assay: LTEA_HepaRG_CCND2: Life Technologies and Expression Analysis (LTEA) Assay for Cyclin D2 (CCND2) using HepaRG (AID 2283449); details: mRNA level, 48 h; actives raise or lower the signal;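 further: CCND2 transcript measured by TaqMan qRT-PCR and normalised to three housekeeping genes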
# Summary of the method: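 HepaRG, 48 h dosing, 8-pt half-log curve from 100 uM, 0.5% DMSO; duplicate wells. Readout: CCND2 transcript by microfluidic qRT-PCR, housekeeping-normalised; bidirectional fit vs DMSO baseline.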
# [5] = read-out: Cyclin Dependent Kinase Inhibitor 1A (CDKN1A), CDKN1A (gene 1026); assay: LTEA_HepaRG_CDKN1A: Life Technologies and Expression Analysis (LTEA) Assay for Cyclin Dependent Kinase Inhibitor 1A (CDKN1A) using HepaRG (AID 2283450); details: mRNA level, 48 h; actives raise or lower the signal
# Summary of the method: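 HepaRG, 48 h dosing, 8-pt half-log series from 100 uM top, 0.5% DMSO vehicle, duplicates. Readout: TaqMan qRT-PCR of CDKN1A transcript, housekeeping-normalized (ACTB, GAPDH, POLR2A). Up/down curve fit relative to DMSO.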
# [6] = read-out: Cyclin D1 (CCND1), CCND1 (gene 595); assay: LTEA_HepaRG_CCND1: Life Technologies and Expression Analysis (LTEA) Assay for Cyclin D1 (CCND1) using HepaRG (AID 2283451); details: mRNA level, 48 h; actives raise or lower the signal
# Summary of the method: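 qRT-PCR (Fluidigm 96.96 array) read-out of transcript level, housekeeping-normalized (ACTB/GAPDH/POLR2A). HepaRG cells, 48 h chemical exposure, 8-point half-log series from 100 uM, 0.5% DMSO vehicle; gain or loss relative to DMSO baseline.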
# [7] = read-out: catalase (CAT), CAT (gene 847); assay: LTEA_HepaRG_CAT: Life Technologies and Expression Analysis (LTEA) Assay for catalase (CAT) using HepaRG (AID 2283452); details: mRNA level, 48 h; actives raise or lower the signal
# Summary of the method: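 HepaRG cells in serum-free induction medium, 0.5% DMSO vehicle, exposed 48 h in duplicate over 8 half-log concentrations from 100 uM. CAT mRNA measured by qRT-PCR, normalized to ACTB, GAPDH, POLR2A; bidirectional fit versus DMSO.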
# [8] = read-out: flavin-containing dimethylaniline monooxygenases 3 (FMO3), FMO3 (gene 2328); assay: LTEA_HepaRG_FMO3: Life Technologies and Expression Analysis (LTEA) Assay for flavin-containing dimethylaniline monooxygenases 3 (FMO3) using HepaRG (AID 2283453); details: mRNA level, 48 h; actives raise or lower the signal
# Summary of the method: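 FMO3 transcript quantified by TaqMan qRT-PCR against three housekeeping genes after 48 h chemical exposure of HepaRG cells. Eight-point half-log series, top 100 uM, 0.5% DMSO vehicle; phenobarbital 1mM induction control; up- or down-regulation fitted.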
# [9] = read-out: Cytochrome P450 (CYP1A1), CYP1A1 (gene 1543); assay: LTEA_HepaRG_CYP1A1: Life Technologies and Expression Analysis (LTEA) Assay for Cytochrome P450 (CYP1A1) using HepaRG (AID 2283454); details: mRNA level, 48 h; actives raise or lower the signal
# Summary of the method: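 qRT-PCR read-out: CYP1A1 transcript normalized to three housekeeping genes, fitted bidirectionally against 0.5% DMSO vehicle baseline. Human HepaRG cells, 48 h chemical exposure, 8-point half-log series topping at 100 uM.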
# [10] = read-out: Forkhead box O1 (FOXO1), FOXO1 (gene 2308); assay: LTEA_HepaRG_FOXO1: Life Technologies and Expression Analysis (LTEA) Assay for Forkhead box O1 (FOXO1) using HepaRG (AID 2283456); details: mRNA level, 48 h; actives raise or lower the signal
# Summary of the method: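 HepaRG, 48 h exposure, 8-pt half-log series from 100 uM in 0.5% DMSO, duplicates; Fluidigm qRT-PCR mRNA, housekeeping-normalised; bidirectional fit vs DMSO baseline.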
# [11] = read-out: growth arrest and DNA damage 45 (GADD45A), GADD45A (gene 1647); assay: LTEA_HepaRG_GADD45A: Life Technologies and Expression Analysis (LTEA) Assay for growth arrest and DNA damage 45 (GADD45A) using HepaRG (AID 2283458); details: mRNA level, 48 h; actives raise or lower the signal
# Summary of the method: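 GADD45A expression was measured by TaqMan qRT-PCR against three housekeeping genes (ACTB, GAPDH, POLR2A) after 48 h treatment of HepaRG cells. Eight-point half-log series up to 100 uM in 0.5% DMSO, run in duplicate.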
# [12] = read-out: Forkhead box O3 (FOXO3), FOXO3 (gene 2309); assay: LTEA_HepaRG_FOXO3: Life Technologies and Expression Analysis (LTEA) Assay for Forkhead box O3 (FOXO3) using HepaRG (AID 2283459); details: mRNA level, 48 h; actives raise or lower the signal
# Summary of the method: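 qRT-PCR readout of FOXO3 transcript, normalized to three housekeeping genes (ACTB, GAPDH, POLR2A); gain or loss fitted against 0.5% DMSO vehicle. HepaRG cells, 48 h chemical exposure, 8-point half-log series, top 100 uM.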
# [13] = read-out: growth arrest and DNA damage 45 (GADD45B), GADD45B (gene 4616); assay: LTEA_HepaRG_GADD45B: Life Technologies and Expression Analysis (LTEA) Assay for growth arrest and DNA damage 45 (GADD45B) using HepaRG (AID 2283461); details: mRNA level, 48 h; actives raise or lower the signal
# Summary of the method: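 qRT-PCR read-out (Fluidigm TaqMan, housekeeping-normalized) of mRNA change in human HepaRG cells after 48 h chemical exposure; 8-point curve, top 100 uM, half-log steps, 0.5% DMSO vehicle; gain or loss fitted relative to DMSO baseline.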
# [14] = read-out: ABC Transporter (ABCC3), ABCC3 (gene 8714); assay: LTEA_HepaRG_ABCC3: Life Technologies and Expression Analysis (LTEA) Assay for ABC Transporter (ABCC3) using HepaRG (AID 2283462); details: mRNA level, 48 h; actives raise or lower the signal
# Summary of the method: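 qRT-PCR read-out of ABCC3 transcript, normalized to three housekeeping genes (ACTB, GAPDH, POLR2A), after 48 h chemical exposure of human HepaRG cells. Eight half-log concentrations, highest 100 uM, in 0.5% DMSO; gain or loss fitted relative to DMSO baseline.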
# [15] = read-out: ABC Transporter (ABCB11), ABCB11 (gene 8647); assay: LTEA_HepaRG_ABCB11: Life Technologies and Expression Analysis (LTEA) Assay for ABC Transporter (ABCB11) using HepaRG (AID 2283463); details: mRNA level, 48 h; actives raise or lower the signal
# Summary of the method: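 HepaRG, 48 h exposure, 8-pt half-log CRC top 100 uM, 0.5% DMSO vehicle, duplicates. Readout: TaqMan qRT-PCR of ABCB11 mRNA, housekeeping-normalized (ACTB/GAPDH/POLR2A). Bidirectional fit vs DMSO baseline.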
# [16] = read-out: ABC Transporter (ABCC2), ABCC2 (gene 1244); assay: LTEA_HepaRG_ABCC2: Life Technologies and Expression Analysis (LTEA) Assay for ABC Transporter (ABCC2) using HepaRG (AID 2283464); details: mRNA level, 48 h; actives raise or lower the signal
# Summary of the method: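 qRT-PCR (TaqMan, Fluidigm array) read-out of ABCC2 mRNA, normalized to three housekeeping genes. Differentiated HepaRG cells were treated 48 h in serum-free induction medium with 8-point half-log series from 100 uM in 0.5% DMSO; curves fitted bidirectionally relative to DMSO.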
# [17] = read-out: Broad substrate specificity ATP-binding cassette transporter ABCG2 (Homo sapiens) (UniProt Q9UNQ0); assay: LTEA_HepaRG_ABCG2: Life Technologies and Expression Analysis (LTEA) Assay for ABC Transporter (ABCG2) using HepaRG (AID 2283465); details: mRNA level, 48 h; actives raise or lower the signal
# Summary of the method: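 HepaRG, 48 h exposure, 8-pt half-log series from 100 uM, 0.5% DMSO vehicle, duplicates. Readout: ABCG2 transcript by qRT-PCR (Fluidigm array), housekeeping-normalized; bidirectional curve fit relative to DMSO baseline.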
# [18] = read-out: CFLAR gene, CFLAR (gene 8837); assay: LTEA_HepaRG_CFLAR: Life Technologies and Expression Analysis (LTEA) Assay for CFLAR gene using HepaRG (AID 2283455); details: mRNA level, 48 h; actives raise or lower the signal
# Summary of the method: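 qRT-PCR read-out (Fluidigm/TaqMan) of CFLAR mRNA, normalized to three housekeeping genes, in differentiated human HepaRG cells after 48 h chemical exposure; 8-point half-log series from 100 uM in 0.5% DMSO; bidirectional curve fitting versus DMSO.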
# [19] = read-out: ABC Transporter (ABCB1), ABCB1 (gene 5243); assay: LTEA_HepaRG_ABCB1: Life Technologies and Expression Analysis (LTEA) Assay for ABC Transporter (ABCB1) using HepaRG (AID 2283460); details: mRNA level, 48 h; actives raise or lower the signal
# Summary of the method: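 HepaRG, 48 h exposure, 8-pt half-log series from 100 uM, 0.5% DMSO vehicle, duplicates. Readout: ABCB1 transcript by Fluidigm TaqMan qRT-PCR, housekeeping-normalized; bidirectional curve fit vs DMSO baseline.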
# Sequence of Broad substrate specificity ATP-binding cassette transporter ABCG2 (Homo sapiens) (Q9UNQ0 whole entry, looked up): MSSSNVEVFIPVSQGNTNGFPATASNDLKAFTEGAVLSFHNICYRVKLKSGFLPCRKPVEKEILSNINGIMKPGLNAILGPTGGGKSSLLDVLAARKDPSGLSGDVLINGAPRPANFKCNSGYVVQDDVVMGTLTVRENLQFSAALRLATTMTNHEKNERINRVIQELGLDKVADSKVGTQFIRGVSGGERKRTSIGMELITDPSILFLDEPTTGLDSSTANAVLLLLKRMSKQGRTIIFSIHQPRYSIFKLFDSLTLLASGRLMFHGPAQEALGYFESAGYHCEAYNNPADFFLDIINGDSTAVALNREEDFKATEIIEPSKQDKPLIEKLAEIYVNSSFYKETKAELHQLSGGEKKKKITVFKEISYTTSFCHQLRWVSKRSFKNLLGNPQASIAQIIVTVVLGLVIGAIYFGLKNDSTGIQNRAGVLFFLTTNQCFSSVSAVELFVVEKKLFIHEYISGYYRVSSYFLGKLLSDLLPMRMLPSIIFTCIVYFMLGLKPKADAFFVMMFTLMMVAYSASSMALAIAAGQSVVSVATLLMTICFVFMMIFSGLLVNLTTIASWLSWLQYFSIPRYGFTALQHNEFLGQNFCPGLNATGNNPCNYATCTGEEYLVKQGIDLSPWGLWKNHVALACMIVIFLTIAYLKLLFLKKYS
# Sequence of Fatty acid synthase (Homo sapiens) (P49327 whole entry, looked up): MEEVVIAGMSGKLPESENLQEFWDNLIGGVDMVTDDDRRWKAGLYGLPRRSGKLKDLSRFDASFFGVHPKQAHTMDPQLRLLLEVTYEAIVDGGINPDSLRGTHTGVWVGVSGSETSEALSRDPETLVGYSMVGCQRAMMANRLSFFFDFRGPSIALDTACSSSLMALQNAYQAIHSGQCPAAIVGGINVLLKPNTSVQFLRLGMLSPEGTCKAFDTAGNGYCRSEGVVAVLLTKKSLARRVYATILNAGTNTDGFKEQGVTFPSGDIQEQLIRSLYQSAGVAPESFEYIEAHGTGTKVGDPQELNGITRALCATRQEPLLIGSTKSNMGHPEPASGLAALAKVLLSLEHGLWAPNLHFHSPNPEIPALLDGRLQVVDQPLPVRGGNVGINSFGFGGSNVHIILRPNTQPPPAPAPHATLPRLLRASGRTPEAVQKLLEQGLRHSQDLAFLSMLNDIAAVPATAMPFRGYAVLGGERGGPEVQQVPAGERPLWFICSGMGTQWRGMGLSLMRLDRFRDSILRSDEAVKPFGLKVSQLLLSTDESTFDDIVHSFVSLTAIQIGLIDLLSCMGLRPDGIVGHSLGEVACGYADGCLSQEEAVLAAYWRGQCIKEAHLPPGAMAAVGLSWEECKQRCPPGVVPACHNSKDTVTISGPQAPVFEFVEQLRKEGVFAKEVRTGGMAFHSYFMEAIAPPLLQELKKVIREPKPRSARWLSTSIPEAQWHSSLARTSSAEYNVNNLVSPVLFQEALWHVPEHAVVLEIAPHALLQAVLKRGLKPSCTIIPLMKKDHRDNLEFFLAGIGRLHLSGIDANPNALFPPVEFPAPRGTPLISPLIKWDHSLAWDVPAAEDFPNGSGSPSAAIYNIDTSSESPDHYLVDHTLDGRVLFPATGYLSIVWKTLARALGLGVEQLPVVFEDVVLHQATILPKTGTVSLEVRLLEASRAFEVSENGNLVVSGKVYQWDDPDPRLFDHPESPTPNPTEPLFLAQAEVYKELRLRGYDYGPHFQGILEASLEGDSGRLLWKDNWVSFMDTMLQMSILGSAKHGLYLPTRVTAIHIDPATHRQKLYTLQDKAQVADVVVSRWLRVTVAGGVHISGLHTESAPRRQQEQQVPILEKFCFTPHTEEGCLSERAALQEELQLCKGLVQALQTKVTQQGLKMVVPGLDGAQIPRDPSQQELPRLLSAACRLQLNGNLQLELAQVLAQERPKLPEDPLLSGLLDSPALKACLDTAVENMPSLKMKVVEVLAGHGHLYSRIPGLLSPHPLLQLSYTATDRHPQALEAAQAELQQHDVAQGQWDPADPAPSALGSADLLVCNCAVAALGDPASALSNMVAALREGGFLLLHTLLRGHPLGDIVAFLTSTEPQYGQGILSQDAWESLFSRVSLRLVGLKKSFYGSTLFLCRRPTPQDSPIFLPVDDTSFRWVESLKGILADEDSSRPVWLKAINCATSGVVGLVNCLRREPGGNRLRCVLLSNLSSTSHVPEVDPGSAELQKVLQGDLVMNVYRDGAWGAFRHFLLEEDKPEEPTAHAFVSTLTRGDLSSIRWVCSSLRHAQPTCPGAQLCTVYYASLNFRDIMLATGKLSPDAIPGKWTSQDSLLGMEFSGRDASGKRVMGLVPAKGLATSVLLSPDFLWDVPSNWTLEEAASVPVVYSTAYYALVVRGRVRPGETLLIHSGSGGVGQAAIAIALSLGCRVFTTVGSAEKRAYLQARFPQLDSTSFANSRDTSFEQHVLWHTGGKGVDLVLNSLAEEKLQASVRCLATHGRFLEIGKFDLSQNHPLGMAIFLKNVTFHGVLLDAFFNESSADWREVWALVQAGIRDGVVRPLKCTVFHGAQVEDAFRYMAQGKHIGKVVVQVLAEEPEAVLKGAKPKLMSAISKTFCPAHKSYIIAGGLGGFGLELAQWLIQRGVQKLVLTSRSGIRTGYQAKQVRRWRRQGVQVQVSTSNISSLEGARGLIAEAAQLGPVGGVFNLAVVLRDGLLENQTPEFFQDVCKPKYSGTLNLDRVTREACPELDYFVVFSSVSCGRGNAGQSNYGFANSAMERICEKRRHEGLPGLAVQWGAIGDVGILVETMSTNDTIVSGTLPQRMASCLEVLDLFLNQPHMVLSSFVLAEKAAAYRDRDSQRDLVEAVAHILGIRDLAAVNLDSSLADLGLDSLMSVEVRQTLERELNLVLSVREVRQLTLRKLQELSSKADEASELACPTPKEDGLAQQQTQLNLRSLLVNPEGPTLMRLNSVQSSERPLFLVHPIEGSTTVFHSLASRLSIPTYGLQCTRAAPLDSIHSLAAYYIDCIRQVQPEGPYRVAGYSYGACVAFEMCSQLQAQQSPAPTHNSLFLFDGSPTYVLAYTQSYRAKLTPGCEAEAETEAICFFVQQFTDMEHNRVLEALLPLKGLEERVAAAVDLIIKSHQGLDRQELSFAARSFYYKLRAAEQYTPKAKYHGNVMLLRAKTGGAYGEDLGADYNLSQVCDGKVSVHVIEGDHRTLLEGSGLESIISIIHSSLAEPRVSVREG
structure (smiles),measurement,setting,value
CCNP(=S)(OC)O/C(C)=C/C(=O)OC(C)C (stereo not given),AC50,[1],50 µM (active)
same,outcome,[2],inactive
same,AC50,[3],36.3 µM (active)
same,outcome,[4],inactive
same,outcome,[5],inactive
same,outcome,[6],inactive
same,outcome,[7],inactive
same,outcome,[8],inactive
same,AC50,[9],14.3 µM (active)
same,outcome,[10],inactive
same,outcome,[11],inactive
same,outcome,[12],inactive
same,outcome,[13],inactive
same,outcome,[14],inactive
same,outcome,[15],inactive
same,AC50,[16],13.1 µM (active)
same,AC50,[17],13.6 µM (active)
CN/C(=N\[N+](=O)[O-])NCc1cnc(Cl)s1,outcome,[1],inactive
same,outcome,[2],inactive
same,AC50,[3],50 µM (active)
same,outcome,[5],inactive
same,outcome,[6],inactive
same,outcome,[7],inactive
same,outcome,[8],inactive
same,outcome,[9],inactive
same,outcome,[18],inactive
same,outcome,[10],inactive
same,outcome,[11],inactive
same,outcome,[19],inactive
same,outcome,[13],inactive
same,outcome,[14],inactive
same,outcome,[15],inactive
same,outcome,[16],inactive
same,AC50,[17],28.6 µM (active)
C=CCOC(=O)C(C)(C)OC(=O)c1cc(-n2c(=O)cc(C(F)(F)F)n(C)c2=O)ccc1Cl,outcome,[2],inactive
same,outcome,[3],inactive
same,outcome,[4],inactive
same,outcome,[5],inactive
same,outcome,[6],inactive
same,outcome,[7],inactive
same,outcome,[8],inactive
same,outcome,[9],inactive
same,outcome,[18],inactive
same,outcome,[10],inactive
same,outcome,[11],inactive
same,outcome,[12],inactive
same,outcome,[14],inactive
same,outcome,[15],inactive
same,outcome,[16],inactive
same,outcome,[17],inactive
